Screens from PubChem.
The entries come from a sample that favours hits as a whole.
MITF inhib = blocks MITF activity. TRPM1 promoter luciferase, luminescence, 24 h. inhibition, % (no concentration beside the values). 0.28% of 37,000 active. AID 2240; in the data active means inhibition above about 85%; inconclusive means no clear call, values can overlap the other calls; inactive means below about 68%;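 further: human melanocyte line stably carrying TRPM1 promoter luciferase reporter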
BJeLR viability = compounds reducing viability of BJeLR cells; 0.64% of 30,000 active; BJeLR fibroblasts viability, CellTiterGlo ATP luminescence, 48 h; HRASV12, hTERT and SV40 LT/ST transformed; viability loss activity score, % (test concentration not listed); AID 2275; in the data active means viability loss activity score above about 50%; inconclusive means no clear call, values can overlap the other calls; inactive means below about 35%;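 further: higher score means fewer live cells and less ATP luminescence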
Hedgehog inh = Sonic Hedgehog pathway inhibition | Shh-LIGHT2 Gli-luciferase reporter, 30 h | inhibition, % (no concentration beside the values) | 2.1% of 22,000 active;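 active means mean inhibition across valid replicates above about 65%, limit read from the data; inconclusive means mean under the limit, yet half or more replicates past it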;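 further: pathway switched on by Shh-conditioned medium diluted 1 in 25 in low serum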
Numbers stand for hits; . = inactive; ? = inconclusive; / = not tested or not shown.

SMILES	MITF inhib	BJeLR viability	Hedgehog inh
CN(CC(=O)Nc1ccc(Cl)cc1C(=O)c1ccccc1)S(=O)(=O)c1ccc(Cl)cc1	.	/	/
CCN1C[C@]2(COC)[C@H](O)C[C@H](OC)[C@@]34[C@@H]5C[C@]6(O)[C@H](OC(=O)c7ccccc7)[C@@H]5[C@@](OC(C)=O)(C([C@H](OC)[C@H]23)[C@@H]14)[C@@H](O)[C@@H]6OC	.	.	.
CO[C@H]1[C@H](O)[C@H](O[C@H]2CC[C@]3(C)C4CC[C@]5(C)C(C6=CC(=O)OC6)CC[C@]5(O)C4CC[C@@H]3C2)O[C@@H](C)[C@@H]1O (stereo not given in full)	.	111	.
CC1=CC2/C=C(\C)CCC(O)C(O)/C=C/C(=O)C23C(=O)NC(CC(C)C)C3C1C (stereo not given)	89	96	71
COC1CC(OC2CCC3(C)C(CCC4C3CCC3(C)C(C5=CC(=O)OC5)C(OC(C)=O)CC43O)C2)OC(C)C1OC1OC(COC2OC(CO)C(O)C(O)C2O)C(O)C(O)C1O (stereo not given)	.	96	.
Cc1ccc(N2C(=O)NC(=O)C(CCc3ccccn3)(Cc3cccs3)C2=O)cc1 (stereo not given)	.	/	/
COc1cccc(OC)c1C1=NCC(=O)Nc2c1oc1ccc(Br)cc21	/	55	/
CCCCc1nc2ccccc2c(=O)n1-c1ccc(C)cc1	/	.	/
CCC(C)(O)C(=O)O[C@H]1C(=O)O[C@@H]2C[C@H]3C(C)=CC(=O)[C@@H](O)[C@]3(C)[C@H]3[C@@]4(O)OC[C@]32[C@@H]1[C@@H](C)[C@H]4O (stereo not given in full)	92	114	67
CCSc1nc2ccccc2c(=O)n1-c1cccc(OC)c1	/	.	/
C[C@]12CC[C@H](O)C[C@H]1CCC1C2CC[C@]2(C)[C@@H](C3=CC(=O)OC3)[C@@H](O)C[C@]12O (stereo not given in full)	.	.	.
NCCC1COc2ccccc2O1 (stereo not given)	/	.	/
COCc1cc(OC(=O)N(C)C)nc(COc2ccc(Cl)cc2)n1	/	.	/
N#CC(C#N)=Cc1cc(O)c(O)c(O)c1	.	.	.
CCN(CC)CCc1c(C)c2ccc(O)cc2oc1=O	/	.	/
CCOC(=O)C1C2c3ccccc3C(c3ccccc32)C1C(=O)OCC (stereo not given)	.	.	.
Brc1cccc(CN2CCN(Cc3cccc(Br)c3)CC2)c1	/	.	/
COc1ccc2c(c1OC)C(=O)O[C@H]2[C@@H]1c2cc3c(cc2CCN1C)OCO3	.	.	.
CCOC(=O)C1=C(CN2CC=C(c3ccccc3)CC2)NC(=O)NC1c1ccc(OC)cc1 (stereo not given)	/	.	/
CNc1ccc2oc(C[C@@H]3OC4(CC[C@@H]3C)O[C@H](C(C)C(=O)c3ccc[nH]3)[C@H](C)C[C@H]4C)nc2c1C(=O)O (stereo not given in full)	105	72	104
OC[C@H]1O[C@@H](n2cnc3cc(Cl)c(Cl)cc32)C(O)[C@H]1O (stereo not given in full)	.	.	.
CC(O)CN1CC2CC(C1)c1cccc(=O)n1C2 (stereo not given)	/	.	/
CN1Cc2c(ccc3c2OCO3)C2C(O)Cc3cc4c(cc3C21)OCO4 (stereo not given)	.	72	82
CNc1ccccc1C(=O)O	.	.	.
NCC(=O)Nc1ccc(Br)cc1C(=O)c1ccccc1	.	/	/
SMILES	MITF inhib	BJeLR viability	Hedgehog inh
C[CH2][Hg][S]c1ccccc1C(=O)O	105	142	?
Cc1cccc(N2C(=O)NC(=O)C(CCc3ccncc3)(CCc3ccncc3)C2=O)c1	.	/	/
CCCc1nc(-c2ccccn2)nc(OC(=O)N(C)C)c1Cc1c(F)cccc1Cl	/	.	/
CC[C@@]1(O)C(=O)OCc2c1cc1n(c2=O)Cc2cc3c(O)cccc3nc2-1	.	107	68
O=C(c1cnn(-c2ccccc2)c1-n1cccc1)N1CCC2(CC1)OCCO2	/	.	/
CC(C)(C)c1cc(C=C(C#N)C#N)cc(Br)c1O	.	.	88
CC1(C)C(=O)C=C[C@@]2(C)C1C(=O)C(=O)[C@]1(C)C2CC[C@@]2(C)[C@H](c3ccoc3)C[C@H]3O[C@]321 (stereo not given in full)	108	.	.
CCc1ccc(NC2=NCCS2)cc1	/	.	/
OC[C@H]1O[C@@H](Oc2ccc(/C=C/c3cc(O)cc(O)c3)cc2O)[C@H](O)[C@@H](O)[C@@H]1O	/	/	.
